Data from PubChem BioAssay (NCATS).
Records with an inconclusive call do not appear. Entries that show only a call come without a potency. The source made the active and inactive calls. The call rests on the fitted dose curve; in most records, active means well fitted cell-killing curve with a large enough effect; inconclusive means small, poorly fitted or top-dose-only effect, or effect the other way; inactive means flat fitted curve, though single readings scatter.

Each compound was assayed on CAOV3 (assay: Primary qHTS to identify gynecologic anti-cancer compounds using libraries of approved drugs and bioactive compounds (AID 1345084; further: nearly all actives have a fitted effect of over 55% in size)). Conditions: Gynecologic cancer cell panel viability, ATPlite luminescence, 48 h; series mostly up to 57.5 µM.
Summary of the method: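 Five-concentration response, 48 h; readout is ATP-driven luciferase luminescence.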
With `CCC(C)C(=O)O[C@H]1CCC=C2C=C[C@H](C)[C@H](CC[C@@H](O)C[C@@H](O)CC(=O)O)[C@H]21` (stereo partly drawn) the Potency was “inactive”.
With `CC(=O)NC1C(OC(C)(C)C2CCC3(C)C=C(C4CCC5C4(C)CC(O)C4OC(C(C)(C)O)CCC45C)CCC3O2)OC(CO)C(O)C1O` (stereo not drawn) the Potency was “inactive”.
With `CC(=O)O[C@@H]1c2c3c(cc(O)c2C(=O)O[C@@H]1C)O[C@@]1(C)[C@@H](O)C[C@H]2C(C)(C)C(=O)C=C[C@]2(C)[C@@H]1C3` the Potency was “inactive”.
In the case of `COc1c(C)c(OCC(O)C(C)(C)O)cc2c1COC2=O` (stereo not drawn), the Potency was “inactive”.
For `CC(=O)CC1CCC(C(C)C(=O)OCC(O)CO)O1` (stereo not drawn), the Potency was “inactive”.
For `O=C(O)COCCN1CCN([C@H](c2ccccc2)c2ccc(Cl)cc2)CC1`, the Potency was “inactive”.
`Nc1nc2c(ncn2[C@@H]2O[C@@H]3COP(=O)(O)O[C@H]3[C@H]2O)c(=O)[nH]1` was tested, and the Potency was “inactive”.
For `CC1=C(C(=O)O)/C(=C/CO[C@@H]2O[C@H](COC(=O)/C=C/c3ccc(O)cc3)[C@@H](O)[C@H](O)[C@H]2O)C(O)C1` (stereo partly drawn), the Potency was “inactive”.
With `Cc1cc(C)c2c(N)c(C(=O)NCc3ccc(Cl)cc3)sc2n1` the Potency was “inactive”.
`CC(=O)OC1C(O)C2C(C)C3=CC(=O)OC3(O)CC2C2(C)CCCC(C)(CO)C12` (stereo not drawn) was tested, and the Potency was “inactive”.
With `CC(C)C(NC(=O)c1ccc2ccccc2n1)C(=O)NC(CC(=O)O)C(=O)COc1c(F)cccc1F` (stereo not drawn) the Potency was “inactive”.
In the case of `O=C(Nc1ccc(-c2ccncc2)cc1)N[C@H](CO)c1ccccc1`, the Potency was “inactive”.
`CC1=CC2/C=C(\C)CC[C@@H](O)[C@@H](O)[C@@H]3O[C@@H]3C(=O)[C@]23C(=O)N[C@@H](CC(C)C)[C@@H]3[C@@H]1C` (stereo partly drawn) was tested, and the Potency was “inactive”.
